From PubChem
The sample as a whole holds a higher share of hits than the screen did.
TDP1 cell CPT = qHTS for Inhibitors of human tyrosyl-DNA phosphodiesterase 1 (TDP1): qHTS in cells in presence of CPT. Potency, µM (highest dose often 46.2 µM), for inactives: top-dose activity change, negative = growth inhibition, actives largely listed as inhibitors. actives 12% (n = 420,000). chicken DT40 Tdp1-/-;hTDP1 cells + 20 nM CPT, ATP luminescence, 48 h; also: potency is read from the fitted curve at half-maximal effect; nearly all actives have a fitted effect of over 55% in size
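Chicken DT40 Tdp1-/- cells complemented with human TDP1, 400 cells/well, exposed to compounds plus 20 nM camptothecin for at least 48 h at 37 C; viability read as ATP content by CellTiter-Glo luminescence.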
DT40 TDP1 no CPT = qHTS for Inhibitors of human tyrosyl-DNA phosphodiesterase 1 (TDP1): qHTS in cells in absence of CPT; DT40 Tdp1-/- hTDP1 cells, no CPT, ATP luminescence, 48 h; Potency, µM (titrated, usually from 46.2 µM), inactives show top-dose activity change, negative = growth inhibition, actives largely listed as inhibitors; actives 15% (n = 420,000); also: potency is read from the fitted curve at half-maximal effect; nearly all actives have a fitted effect of over 55% in size
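No-CPT arm: Tdp1-/-;hTDP1 DT40 cells (400/well) plus compounds, incubated ≥48 hr at 37 °C. Readout CellTiter-Glo luminescence.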
HT1080 IDH1KD tx = qHTS for induction of synthetic lethality in tumor cells producing 2HG: qHTS for the HT-1080-IDH1KD cell line; HT-1080 IDH1 knockdown viability, ATP luminescence, 48 h; Potency, µM (titrated, usually from 46.1 µM), without a hit: top-dose activity, negative = toxicity, most hits filed as cytotoxic; actives 2% (n = 360,000);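 also: potency is read from the fitted curve at half-maximal effect; 0% = DMSO wells and -100% = cell-free medium wells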
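Viability of IDH1-knockdown HT-1080 fibrosarcoma cells was assessed by CellTiter-Glo after 48 h at 37 °C with titrated compound; concentration-effect curves were classified by fit quality and response size.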
HT1080NT lethal = qHTS for induction of synthetic lethality in tumor cells producing 2HG: qHTS for the HT-1080-NT fibrosarcoma cell line | HT-1080-NT fibrosarcoma viability, CellTiter-Glo ATP luminescence, 48 h | actives 1.6% (n = 360,000) | AID 686970, 2013 | Potency, µM (top dose mostly 46.1 µM), inactives show at the top dose activity, negative = less viability, usual class: cytotoxic;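 also: NT is the 2HG producing partner of a matched IDH1 knockdown line; potency is read from the fitted curve at half-maximal effect; 0% = DMSO-treated cells and -100% = media-only wells without cells; nearly all actives have a fitted effect of over 55% in size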
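Read-out is CellTiter-Glo luminescence after 10 minutes at room temperature, following 48 hours' compound treatment of HT-1080-NT cells (750 cells/well, RPMI, 5% FBS, 37 degrees C).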
ALOX12 inh = Primary qHTS assay for inhibitors of human arachidonate 12S-lipoxygenase (ALOX12): Round 2. purified 12hLO, xylenol orange hydroperoxide absorbance. actives 1.1% (n = 580,000). Potency, µM (top dose mostly 108 µM), without a hit: at the highest dose activity change, negative = inhibition, most hits filed as inhibitors. Polyunsaturated fatty acid lipoxygenase ALOX12 (Homo sapiens), P18054; also: potency is read from the fitted curve at half-maximal effect
Target sequence (P18054 whole entry, looked up): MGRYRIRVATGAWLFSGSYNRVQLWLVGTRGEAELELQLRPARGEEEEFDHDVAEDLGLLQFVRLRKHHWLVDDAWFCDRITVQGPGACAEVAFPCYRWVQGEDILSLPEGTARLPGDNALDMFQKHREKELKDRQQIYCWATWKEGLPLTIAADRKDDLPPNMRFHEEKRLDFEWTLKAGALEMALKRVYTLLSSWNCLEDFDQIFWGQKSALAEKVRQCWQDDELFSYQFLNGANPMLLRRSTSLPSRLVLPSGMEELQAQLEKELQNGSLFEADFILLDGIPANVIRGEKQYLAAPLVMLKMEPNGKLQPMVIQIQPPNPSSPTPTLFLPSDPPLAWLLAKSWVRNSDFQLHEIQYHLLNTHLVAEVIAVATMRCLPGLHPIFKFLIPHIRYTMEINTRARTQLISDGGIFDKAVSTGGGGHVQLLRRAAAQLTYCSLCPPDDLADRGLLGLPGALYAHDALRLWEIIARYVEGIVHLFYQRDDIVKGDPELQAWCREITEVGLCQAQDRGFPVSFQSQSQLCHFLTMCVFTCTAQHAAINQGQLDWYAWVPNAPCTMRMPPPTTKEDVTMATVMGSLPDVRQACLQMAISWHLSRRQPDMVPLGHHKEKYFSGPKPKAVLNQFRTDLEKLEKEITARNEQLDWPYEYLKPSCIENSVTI
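Hydroperoxide product was detected by ferrous iron/xylenol orange as the 573 to 405 nm absorbance ratio. Arachidonic acid at 40 uM (final) was turned over for 30 min at room temperature by 150 nM human 12hLO, pH 7.0 Hepes buffer, after 15 min compound preincubation.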
IL1B secr inh = qHTS for Inhibitors of Inflammasome Signaling: IL-1-beta AlphaLISA Primary Screen | actives 4.7% (n = 360,000) | THP-1 LPS/ATP IL-1B secretion, AlphaLISA, 16 h; active compounds read low | activity change, % at 57.5 µM; in the data active = activity change below about -50%; inconclusive = mostly about -30% to -49%
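THP-1 cells pretreated 1 hr with compounds (up to 57.5 uM final), then stimulated with LPS (250 ng/mL final) plus ATP (1.25 mM final); secreted IL-1B measured by AlphaLISA after 16 hr, decreased signal indicating inhibition.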
Numbers without * were called inactive; i = inactive; ? = inconclusive; . = not tested or not shown; [ ] = another dose, or the depositor's remark. Unless noted, calls follow the shape of the dose curve; as a rule, active = well fitted curve in the direction sought with a large enough effect; inconclusive = small, poorly fitted or top-dose-only effect, or another doubt; inactive = no such curve, though single readings can be large; an effect the other way counts as inactive or inconclusive. Unless noted, % is scaled to controls: 0 for no effect and ±100 for the full control effect.

SMILES | TDP1 cell CPT | DT40 TDP1 no CPT | HT1080 IDH1KD tx | HT1080NT lethal | ALOX12 inh | IL1B secr inh
Cc1ccc(Nc2ncc(C(=O)NCCCN3CCN(C)CC3)c3ccccc23)cc1Cl | ? | ? | 26µM* | 16µM* | -17% | -78*
CC1(C(=O)Nc2ccccc2)Cc2c(-c3cccc(C(N)=O)c3)ccnc2O1 (stereo unspecified) | ? | -21% | 7% | 1% | 12% | -9
Cc1ccc(C(=O)CSc2nc3ccccc3o2)c(C)c1 | . | . | . | . | -1% | .
CC(C)Cn1c(N)c(C(=O)COC(=O)c2ccc3c(c2)OCCO3)c(=O)n(C)c1=O | 18µM* | 21µM* | -1% | -1% | 0% | -4
O=C(c1ccc(S(=O)(=O)N2CCCCC2)cc1)N1CCN=C1SCc1cccnc1 | 16µM* | ? | 2% | 1% | 10% | 1
C=CCNC(=O)N(C)CC(=O)Nc1c(C)cccc1C | . | . | . | . | 18% | .
CC(NCC(O)COCc1ccc(Cl)cc1)c1ccccc1 (stereo unspecified) | ? | ? | ? | -28% | -21% | -59*
CC(C)CC1(C)NC(=O)N(CC(=O)Nc2ccc3c(c2)CCC3)C1=O (stereo unspecified) | ? | 26µM* | -28% | ? | 31% | 0
O=C(c1cccc(F)c1)N1CCCCCC1c1nnc(-c2ccccc2)o1 (stereo unspecified) | . | . | . | . | 30% | .
O=C1CCN(CC2CCCCC2)CCCC(c2nc(-c3cccnc3)no2)CCN1 (stereo unspecified) | . | . | . | . | 30% | .
CCOc1ccc(CNC(=O)c2ccc3c(c2)c(C)c(C)n3Cc2ccccc2)cc1OC | 12µM* | 15µM* | . | . | -17% | .
NC(Cc1ccc(C(F)(F)F)cc1)c1csc(Nc2ncccn2)n1 (stereo unspecified) | 9.2µM* | 9.2µM* | ? | ? | 6% | -53*
Cc1nn(C)c(C)c1-c1cc(C(=O)N2C[C@@H](N(C)C)[C@H](C(C)C)C2)n(C)n1 | . | . | . | . | 57% | .
CCOC(=O)c1c(NC(=O)c2cccs2)sc2c1CC(C)(C)OC2 | ? | 26µM* | -20% | -18% | ? | ?
COc1ccc(CCNC(=O)CCCCCNc2nc(=S)[nH]c3ccccc23)cc1OC | ? | 18µM* | -5% | -3% | -5% | -9
CC1=NOC(=O)/C1=C/c1ccc(N(C)C)cc1 | 3% | -11% | -10% | 1% | 2% | -6
c1ccc(-c2nnc(-c3ccccn3)nc2NC2CCCCC2)cc1 | 6.5µM* | 5.8µM* | ? | ? | -4% | 85
COc1ccc(OCCn2c(=N)n(CCO)c3ccccc32)cc1 | -18% | ? | -10% | -5% | 0% | -16
COCc1nc(CCNC(=O)CCCc2nc3ccccc3[nH]2)no1 | . | . | . | . | 38% | .
CCCCN(CC)CCCNC(=O)Nc1sc2nc3n(c(=O)c2c1C)CCC(C)CC3 (stereo unspecified) | ? | 21µM* | . | . | -9% | .
CCOc1cccc2[nH]c(C(=O)O)cc12 | . | . | . | . | 0% | .
COc1ccc(CCNC(=O)c2cc(-c3ccco3)nc3ccccc23)cc1 | ? | ? | 4% | 4% | ? | -13
Cc1ccc(-c2nnc(Nc3ccc(Cl)c(Cl)c3)c3ccccc23)cc1S(=O)(=O)N(C)C | ? | ? | . | . | -18% | .
COc1ccccc1CCNC(=O)Cn1ccc2cc(S(=O)(=O)N3CCCCCC3)ccc21 | ? | ? | . | . | 1% | .
Cc1cccc(NC(=O)c2ccccc2O)c1C | 21µM* | ? | -18% | ? | -20% | -61*
SMILES | TDP1 cell CPT | DT40 TDP1 no CPT | HT1080 IDH1KD tx | HT1080NT lethal | ALOX12 inh | IL1B secr inh
COc1ccc(N(C(=O)CCl)C(C(=O)NCCc2ccccc2)c2cccs2)cc1 (stereo unspecified) | 4.6µM* | 4.1µM* | 1.6µM* | 2.1µM* | 0% | -108*
O=C(Cn1c(=O)oc2ccccc21)N1CCC2(CC1)CC(N1CCCCC1)CCO2 (stereo unspecified) | . | . | . | . | 26% | .
CCCCc1c(-c2ccccc2OC)ncn1Cc1ccccc1 | . | . | . | . | -29% | .
CCOC(=O)c1sc(NC(=O)c2ccco2)c(C#N)c1C | -9% | -25% | -1% | -8% | -19% | 11
COc1ccccc1-c1csc(C(O)(c2ccccc2)C(F)(F)F)n1 (stereo unspecified) | ? | 18µM* | ? | ? | ? | 8
Cc1cc(C(=O)Nc2ccccc2-c2nc(CNC(=O)c3ccc(F)cc3F)c(C)o2)c(C)o1 | -3%[9.04 µM] | -20% | . | . | 1% | .
O=C(/C=C/c1ccccc1)c1ccc(NC2=NCCCS2)cc1 | 15µM* | 12µM* | -16% | -11% | -39% | -102*
CCCCCNC(=O)C(c1cc2ccccc2o1)n1c(=O)c(-c2cc3ccccc3[nH]2)nc2ccccc21 (stereo unspecified) | ? | ? | -18% | -12% | ? | 2
CCOc1ccc(NC(=O)CN(C)C(=O)c2cc(-c3ccco3)nc3ccccc23)cc1OCC | 18µM* | 18µM* | -5% | -20% | ? | -5
CCCCCCCCN1C(=O)[C@H](CC(=O)NCc2cccc(C(F)(F)F)c2)C[C@@]2(C(=O)OC)CCCCC=C12 | 21µM* | ? | ? | ? | -1% | -55*
CC(=O)c1cc2c(cc1NC(=O)c1cc3ccccc3o1)OCO2 | . | . | . | . | -13% | .
C=C(C)CSc1nc2c(c(=O)[nH]c(=O)n2C)n1CCC(C)C | 15µM* | 16µM* | -4% | 0% | -5% | 50
CC(C)=CCC/C(C)=C/CNC(=O)CC1C[C@H](C(=O)N2CCOCC2)[C@@]2(C)c3[nH]c4ccccc4c3CCN2C1=O (stereo partly specified) | 13µM* | 12µM* | 8% | 4% | ? | ?
S=C(NNC(=S)Nc1ccc(Cl)cc1)NNc1ccccc1 | 15µM* | 16µM* | 0% | 15% | 45µM* | -23
NC(=O)c1cc(-c2csc(NCCc3ccccc3)n2)ccc1O | ? | ? | -22% | -29% | 32µM* | -23
CCSc1nc2c(c(=O)[nH]c(=O)n2C)n1Cc1ccc(Cl)cc1 | ? | ? | -10%[9.24 µM] | -8% | 2% | -4
O=C(Nc1ccc(Cl)c(S(=O)(=O)N2CCCCC2)c1)c1ccncc1 | 15µM* | 13µM* | -13% | ? | 2% | -5
COc1cc2c(cc1OC)CN(c1cc(C3CC(O)C3)ncn1)CC2 (stereo unspecified) | . | . | . | . | 13% | .
